The compounds below were run on Pectobacterium parmentieri SCC3193 (assay: DuctApe activity index (growth/respiration on compound as sole nutrient source, blank-subtracted) (activity index (0-3)); higher = stronger utilization of the compound, active = 3 or more). Details: nutrient role (plate category): nitrogen.
Method: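 Biolog Phenotype Microarray plates PM1, PM2A (carbon), PM3 (nitrogen) and PM4 (phosphorus/sulfur) inoculated with P. parmentieri SCC3193 in M9-C minimal salts medium with Biolog dye A, and read in the OmniLog for 46 h. Each well was tested in triplicate and the experiment was run twice. DuctApe computed a blank-subtracted activity index (AV, 0-3) from the mean curves; growth is positive at AV >= 3 and negative at AV <= 2.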

DuctApe activity index, inactive:
Nc1nc2c(ncn2[C@@H]2O[C@H](CO)[C@@H](O)[C@H]2O)c(=O)[nH]1 [Guanosine] 0
O=C1NC(=O)C(=O)N1 [Parabanic acid] 0
O=NO [Nitrite] 0
CSCC[C@H](N)C(=O)N[C@@H](C)C(=O)O 0
NCCO [Ethanolamine] 0
N[C@H]1C(O)O[C@H](CO)[C@H](O)[C@@H]1O (stereo partly drawn) [D-Galactosamine] 0

Same assay, conditions: nutrient role (plate category): phosphate & sulphur

DuctApe activity index, inactive:
Nc1nc2c(ncn2[C@@H]2O[C@H](CO)[C@@H](O)[C@H]2OP(=O)(O)O)c(=O)[nH]1 [Guanosine 2`-Monophosphate] 2
N[C@H](CS)C(=O)O [D-Cysteine] 1
N[C@@H](CS(=O)(=O)O)C(=O)O [L-Cysteic acid] 1
Nc1ccc(S(=O)(=O)O)cc1 [p-Aminobenzene Sulfonic acid] 0
Nc1ncnc2c1ncn2[C@@H]1O[C@H](CO)[C@@H](O)[C@H]1OP(=O)(O)O [Adenosine 2`-Monophosphate] 2
O=c1ccn([C@@H]2O[C@H](CO)[C@@H](OP(=O)(O)O)[C@H]2O)c(=O)[nH]1 [Uridine 3`-Monophosphate] 2
O=P(O)(O)OC(CO)CO [b-Glycerol Phosphate] 2
NC(N)=S [Thiourea] 0
Nc1nc2c(ncn2[C@@H]2O[C@H](CO)[C@@H](OP(=O)(O)O)[C@H]2O)c(=O)[nH]1 [Guanosine 3`-Monophosphate] 2
C=C(OP(=O)(O)O)C(=O)O [Phosphoenol Pyruvate] 2
C[C@H](CCC(=O)NCCS(=O)(=O)O)[C@H]1CC[C@H]2[C@@H]3[C@H](O)C[C@@H]4C[C@H](O)CC[C@]4(C)[C@H]3C[C@H](O)[C@]12C [Taurocholic acid] 2
CSC[C@H](N)C(=O)O [S-Methyl-L-Cysteine] 1

Reference: the supplement of paper PMC6518042
